Among all 320,000 compounds or so, about 2,100 (0.66%) were called active. Another 53% or so got no clear call; they are omitted. The call rests on the fitted dose curve; in most records, active means well fitted inhibition curve with a large enough effect in the signal ratio, with a control signal flat (not every such curve was filed as active); inconclusive means small, poorly fitted or top-dose-only effect, or effect the other way, or a change in a side signal; inactive means flat fitted curve, though single readings scatter; the % refers to the signal ratio. Shown is part of a subset that was picked to be rich in actives.
Assay: qHTS Assay for Lipid Storage Modulators in Drosophila S3 Cells;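 on cell number change: cells counted by Cell Tracker Red CMTPX staining in the red channel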; on lipid storage change, negative = inhibition: on the % scale 0 is the no-effect control and ±100 the full control effect
Conditions: BODIPY lipid droplet fluorescence, 18-24 h, cells fed with added oleic acid; cell number change: measured here: cell count max response; series mostly up to 46.1 µM
Outline: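 Laser-scanning cytometry quantifies lipid droplet accumulation (500–530 nm total intensity; droplet/cell object ratio) in oleic acid-fed (400 uM added) Drosophila S3 cells treated with a concentration series. 20 uM Triacsin C defined 100% inhibition.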
Potency means the concentration at half of the fitted maximal effect.

| SMILES | Potency | cell number change [%] | lipid storage change, negative = inhibition |
| --- | --- | --- | --- |
| O=Cc1c(Cl)nc2ccccn12 | inactive | -2.46 |  |
| Cc1ccc(OCC(=O)Nc2ccc(S(=O)(=O)N3CCOCC3)cc2)c(C)c1 | inactive | 25.8 |  |
| Cc1cc(=O)n2nc(N3CCC(C(=O)N4CCN(C)CC4)CC3)sc2n1 | 6.51 µM (active) | 5.43 |  |
| O=C(c1ccccn1)N(CC1CCCO1)C1(C(=O)NC2CCCCC2)CCCCC1 (stereo not drawn) | inactive | -0.121 |  |
| NC(=O)CS(=O)(=O)c1ccc(Cl)cc1 | inactive | 0.328 |  |
| O=C(NCCCN1CCCCC1)C1CCN(S(=O)(=O)N2CCC3(CC2)OCCO3)CC1 | inactive | -12.2 |  |
| O=C(CN1CCN(c2ccccc2O)CC1)Nc1cc(S(=O)(=O)N2CCCC2)ccc1Cl | 0.259 µM (active) | -12.2 |  |
| Cc1ccc(CSc2nsc(C)c2C#N)cc1 | inactive | 8.89 |  |
| CCCCn1c(N)c(N(CCOC)C(=O)C2CCN(S(=O)(=O)c3ccc(C)cc3C)CC2)c(=O)[nH]c1=O |  |  | 17.2% [at 0.0737 µM] (inactive) |
| NC(=O)c1ccccc1OCc1cccc2ccccc12 | inactive |  |  |
| COCc1ccc(C(=O)N(C)C2CCCN(Cc3ccccc3F)C2)o1 (stereo not drawn) | inactive | -1.36 |  |
| CCC(=O)c1ccc(OCC(=O)OCC(=O)NC2CCCC2)cc1 |  | -7.74 | 7.81% [at 0.0737 µM] (inactive) |
| COCCNC(=O)CN1CCC(NC(=O)c2ccco2)CC1 | inactive | -1.29 |  |
| COc1ccc(OCCCC(=O)Nc2cc([N+](=O)[O-])ccc2C)cc1 | 14.6 µM (active) | -3.49 |  |
| CCCCC(=O)NC(c1ccccc1OC)c1ccc2cccnc2c1O (stereo not drawn) | inactive | -24 |  |
| CCNC(=S)N1CCc2cc(OC)c(OC)cc2C1COc1ccccc1OC (stereo not drawn) | 11.6 µM (active) | -25.8 |  |
| O=C(O)CCC(=O)OCC1CCCCC1 | inactive | 6.49 |  |
| CCN(CC)c1ccc(/C=N/Nc2ccccc2)c(O)c1 | inactive | -10.7 |  |
| Nc1cc(OC(=O)c2c(F)cccc2Cl)nn1S(=O)(=O)c1ccccc1 | 0.517 µM (active) | -4.17 |  |

| SMILES | Potency | cell number change [%] | lipid storage change, negative = inhibition |
| --- | --- | --- | --- |
| NNC(=O)c1cc(C2CC2)nc2ccc(Br)cc12 | inactive | -5.67 |  |
| Cc1c(C(=O)N(Cc2ccc(F)cc2)C2CCS(=O)(=O)C2)oc2ccccc12 (stereo not drawn) | inactive | 3.58 |  |
| CCO[C@@H]1OC(C(=O)N2CCN(Cc3ccccc3)CC2)=C[C@H](C2CC2)[C@H]1CCCO | inactive | 7.31 |  |
| Cn1c2c(c3ccccc31)CC/C2=N\O | inactive | 17 |  |
| CCc1nnc(NC(=O)C2CC(=O)N(C3CCCC3)C2)s1 (stereo not drawn) | inactive | 8.4 |  |
| Cc1ccc(CNC(=O)/C=C/C(=O)O)cc1 | inactive | 15 |  |
| O=C(O)c1cccc2c1C(=O)c1ccc(-c3ccc(F)cc3F)cc1S2(=O)=O | inactive | 1.93 |  |
| O=C(c1ccc(OC2CCN(CCc3ccccc3)CC2)cc1)N1CCCC(CO)C1 (stereo not drawn) | inactive | 4.02 |  |
| Cc1ccc2nc(/C(C#N)=C\c3ccc(Oc4ccc(C(F)(F)F)cc4[N+](=O)[O-])cc3)[nH]c2c1 | inactive | 1.55 |  |
| CC(C)C[C@H](NC(=O)c1nc[nH]c1C(=O)N(C)Cc1ccccc1)C(=O)OC(C)(C)C | inactive | -15.1 |  |
| Fc1ccc(COc2ccc(-c3nnco3)cc2)c(Cl)c1 | inactive | 3.42 |  |
| COC(=O)c1ccc2nc(NC(=O)C(C)(C)C)sc2c1 | inactive | -18.4 |  |
| CCOc1ccc(N=C2NC(=O)/C(=C/C(=O)OC)S2)cc1 | 25.9 µM (active) |  |  |
| Cc1n[nH]c(C)c1S(=O)(=O)N1CCc2ccccc21 | inactive | -2.98 |  |
| CC(C#N)Sc1nnc(-c2ccccc2F)n1C1CC1 (stereo not drawn) | inactive | 7.26 |  |
| NC(=O)c1cc(C(=O)Cc2ccc(Cl)cc2)c[nH]1 | inactive | 23.6 |  |
| O=C(NC1CCCCC1)c1cc(-c2ccc(F)cc2)on1 | 23.1 µM (active) | 15.8 |  |
| O=C(O)c1cc(-c2ccc(Cl)c(Cl)c2)n(-c2ccc(F)cc2)n1 | inactive | 20.6 |  |
| COc1ccc(CNc2ncccn2)cc1OC | inactive | 2.02 |  |

| SMILES | Potency | cell number change [%] | lipid storage change, negative = inhibition |
| --- | --- | --- | --- |
| CCOC(=O)c1[nH]ncc1CN1CCCC(C(=O)c2ccc(SC)cc2)C1 (stereo not drawn) | inactive | 0.969 |  |
| CCN(C(=O)COC(=O)/C(=C/c1ccccc1)n1nnnc1C)C1CCCCC1 | 7.31 µM (active) | -1.15 |  |
| Cc1ccc(-c2cc(-c3ccccc3)c(C#N)c(Br)n2)cc1 | inactive | -11.3 |  |
| CCCCNC(=O)/C(C#N)=C/c1cccnc1 | 20.6 µM (active) |  |  |
| Cc1ccc(-c2nc(NCc3ccco3)n(C(=O)c3ccco3)n2)cc1 | inactive | -0.0963 |  |
| O=C1CCCN1c1ccc(C(=O)N(Cc2nnc(-c3ccccc3Cl)o2)C2CC2)cc1 | inactive | -25.6 |  |
| Brc1ccc(-n2cccc2/C=N/n2cnnc2)cc1 | inactive |  |  |
| C1CCC(OCCN2CCN(CCOC3CCCCC3)CC2)CC1 | 25.9 µM (active) | 6 |  |
| COCCCn1c(-c2ccc(OC)cc2)nc2nc3ccccc3nc21 | inactive | 5.75 |  |
| O=S(=O)(c1ccccc1)n1ccc2ccccc21 | inactive | -15.8 |  |
| COc1ccc(CCNS(=O)(=O)c2c(C)[nH]c(C)c2C(=O)N2CCCCC2)cc1OC | inactive | -25.1 |  |
| Cc1c(N=C/C=C/c2ccccc2)cnn1C | inactive | 0.211 |  |
| Cc1cc(=O)oc2cc(OCC(=O)NCCCN3CCCC3=O)c(Cl)cc12 | inactive | -17.4 |  |
| Cc1ccc(NC(=O)Cn2c(=O)n(CCC(=O)NC3CCN(Cc4ccccc4)CC3)c(=O)c3ccccc32)cc1 | inactive | 3.62 |  |
| COCCOC(=O)c1c(C)oc2ccc(OC(=O)c3ccc4c(c3)OCO4)cc12 | inactive |  |  |
| CSCC(=O)N1CCCC(N2CCN(c3cccc(C(F)(F)F)c3)CC2)C1 (stereo not drawn) | 13 µM (active) | 7.35 |  |
| COC(=O)CNC(=O)COc1ccccc1 | 25.9 µM (active) | 0.31 |  |
| CCCOc1ccc(S(=O)(=O)NNC(=O)c2cc3ccccc3o2)cc1 | inactive | -21.5 |  |
| O=C(CCNS(=O)(=O)c1ccccc1C(F)(F)F)N1CCN(C(c2ccccc2)c2ccccc2)CC1 | inactive | 9.11 |  |
